Results published in the supplement of paper PMC10849652.
Of roughly 7,900 targets only a part is listed; those with a hit were picked by preference. About 0.6% of all pairs of compound and target were hits. A number with no mark means an inactive call.

Assays:
Assay in all cases: log2 fold change, soluble protein after heating vs DMSO (PISA); higher = thermal stabilisation; K562 cells, 10 uM, 30 min; active = over 0.2 and 3.5 SD of the protein, either way, in both replicates (recomputed)
[1] = compound: CC[C@@H]1C(=O)N(C)c2cnc(Nc3ccc(C(=O)NC4CCN(C)CC4)cc3OC)nc2N1C1CCCC1
Procedure, shortened: (§1)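 Soluble protein was quantified by TMTpro 16plex LC-MS/MS after channel sums were equalised. It was obtained as the supernatant after 21,000xg for 90 min from pooled aliquots of K562 cells (2×10^6 cells/mL, 10 μM compound, 30 min) heated for 3 min across 48°C-58°C and extracted in PBS with 0.5% NP-40 at 4°C. Thermal stability values are relative to control samples and come from duplicates. They are given as log2 fold changes.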

volasertib = compound: CC[C@@H]1C(=O)N(C)c2cnc(Nc3ccc(C(=O)N[C@H]4CC[C@H](N5CCN(CC6CC6)CC5)CC4)cc3OC)nc2N1C(C)C [volasertib]
Procedure, shortened: as §1

[2] = compound: CC[C@H](C)N1C=C(C2=C(C=C(C=C21)C3=CN=C(C=C3)N4CCNCC4)C(=O)NCC5=C(C=C(NC5=O)C)C)C
Procedure, shortened: as §1

epoxomicin = compound: CC[C@H](C)[C@@H](C(=O)N[C@@H]([C@@H](C)O)C(=O)N[C@@H](CC(C)C)C(=O)[C@]1(CO1)C)NC(=O)[C@H]([C@@H](C)CC)N(C)C(=O)C [epoxomicin]
Procedure, shortened: as §1

[3] = compound: CCn1c(C(=O)N(C2CC2)C2CC2)cc2c3c(ncn3C)c(Nc3cc(C)n(C)n3)nc21
Procedure, shortened: as §1

[4] = compound: CCn1cc(-c2ccnc3[nH]c(-c4cccc(CN(C)C)c4)cc23)c(-c2ccc(NC(=O)N(C)C)cc2)n1
Procedure, shortened: as §1

[5] = compound: CN(C)CC(=O)Nc1ccc2[nH]c(=O)c3ccccc3c2c1
Procedure, shortened: as §1

rosiglitazone = compound: CN(CCOC1=CC=C(C=C1)C[C@H]2C(=O)NC(=O)S2)C3=CC=CC=N3 (racemic) [rosiglitazone]
Procedure, shortened: as §1

[6] = compound: CN1C2=C(C3=C1C(=O)N(N=C3)CC4=CC(=CC=C4)N)SC(=C2)S(=O)C
Procedure, shortened: as §1

[7] = compound: CN1CCC(CNc2ccc3ncc(-c4cccc(OC(F)(F)F)c4)n3n2)CC1
Procedure, shortened: as §1

saracatinib = compound: CN1CCN(CCOc2cc(OC3CCOCC3)c3c(Nc4c(Cl)ccc5c4OCO5)ncnc3c2)CC1 [saracatinib]
Procedure, shortened: as §1

sotrastaurin = compound: CN1CCN(c2nc(C3=C(c4c[nH]c5ccccc45)C(=O)NC3=O)c3ccccc3n2)CC1 [sotrastaurin]
Procedure, shortened: as §1

alvocidib = compound: CN1CC[C@H](c2c(O)cc(O)c3c(=O)cc(-c4ccccc4Cl)oc23)[C@H](O)C1 [alvocidib]
Procedure, shortened: as §1

Tubastatin A = compound: CN1CCc2c(c3ccccc3n2Cc2ccc(C(=O)NO)cc2)C1 [Tubastatin A]
Procedure, shortened: as §1

[8] = compound: CNC(=O)C1=CC=CC=C1NC2=NC(=NC=C2Cl)NC3=C(C=C(C=C3)N4CCOCC4)OC
Procedure, shortened: as §1

defactinib = compound: CNC(=O)c1ccc(Nc2ncc(C(F)(F)F)c(NCc3nccnc3N(C)S(C)(=O)=O)n2)cc1 [defactinib]
Procedure, shortened: as §1

rucaparib = compound: CNCc1ccc(-c2[nH]c3cc(F)cc4c3c2CCNC4=O)cc1 [rucaparib]
Procedure, shortened: as §1

[9] = compound: CNc1nc(-c2ccc3c(N)n[nH]c3c2)cc(N2C[C@@H](C(=O)NC3CCCCC3)CC[C@H]2C)n1
Procedure, shortened: as §1

encorafenib = compound: COC(=O)N[C@@H](C)CNc1nccc(-c2cn(C(C)C)nc2-c2cc(Cl)cc(NS(C)(=O)=O)c2F)n1 [encorafenib]
Procedure, shortened: as §1

[10] = compound: COC(=O)[C@H](CCSC)NC(=O)C1=C(C=C(C=C1)NC[C@H](CS)N)C2=CC=CC=C2
Procedure, shortened: as §1

Sequence of UniProt Q330K2 (Q330K2 whole entry, looked up): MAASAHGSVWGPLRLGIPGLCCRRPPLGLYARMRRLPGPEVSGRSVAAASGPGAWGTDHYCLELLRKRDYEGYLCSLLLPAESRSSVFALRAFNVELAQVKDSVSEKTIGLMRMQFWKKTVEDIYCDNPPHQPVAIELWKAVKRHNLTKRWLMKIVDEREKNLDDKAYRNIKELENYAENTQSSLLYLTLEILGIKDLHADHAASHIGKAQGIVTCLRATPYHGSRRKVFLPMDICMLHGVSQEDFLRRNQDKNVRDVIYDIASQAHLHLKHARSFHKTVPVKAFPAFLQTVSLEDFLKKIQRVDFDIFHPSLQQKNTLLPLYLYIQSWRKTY
Sequence of UniProt P57740 (P57740 whole entry, looked up): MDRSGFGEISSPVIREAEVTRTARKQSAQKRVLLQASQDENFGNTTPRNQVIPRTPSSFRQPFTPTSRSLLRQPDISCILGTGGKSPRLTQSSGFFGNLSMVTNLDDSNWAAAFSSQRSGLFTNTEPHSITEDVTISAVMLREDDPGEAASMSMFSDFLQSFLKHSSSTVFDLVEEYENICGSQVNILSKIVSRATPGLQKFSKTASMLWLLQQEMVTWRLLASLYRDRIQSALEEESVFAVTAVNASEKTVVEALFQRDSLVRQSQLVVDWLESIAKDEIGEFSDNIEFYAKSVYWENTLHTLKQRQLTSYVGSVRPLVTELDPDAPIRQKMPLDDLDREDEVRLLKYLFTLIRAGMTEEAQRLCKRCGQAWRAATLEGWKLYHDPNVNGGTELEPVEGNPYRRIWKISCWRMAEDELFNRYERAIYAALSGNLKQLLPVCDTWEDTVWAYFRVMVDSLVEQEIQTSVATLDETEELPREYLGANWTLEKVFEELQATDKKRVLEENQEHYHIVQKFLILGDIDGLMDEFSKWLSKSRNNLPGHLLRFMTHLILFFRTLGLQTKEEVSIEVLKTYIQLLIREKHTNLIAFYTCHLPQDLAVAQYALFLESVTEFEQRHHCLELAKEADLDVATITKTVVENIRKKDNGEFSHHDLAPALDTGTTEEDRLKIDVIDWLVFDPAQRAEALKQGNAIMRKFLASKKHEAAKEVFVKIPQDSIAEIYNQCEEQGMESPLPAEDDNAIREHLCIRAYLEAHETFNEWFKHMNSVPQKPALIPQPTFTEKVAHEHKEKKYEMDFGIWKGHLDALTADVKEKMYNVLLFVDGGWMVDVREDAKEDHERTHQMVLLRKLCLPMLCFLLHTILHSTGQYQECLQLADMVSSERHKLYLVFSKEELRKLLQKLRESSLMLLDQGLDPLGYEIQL
Sequence of UniProt P35749 (P35749 whole entry, looked up): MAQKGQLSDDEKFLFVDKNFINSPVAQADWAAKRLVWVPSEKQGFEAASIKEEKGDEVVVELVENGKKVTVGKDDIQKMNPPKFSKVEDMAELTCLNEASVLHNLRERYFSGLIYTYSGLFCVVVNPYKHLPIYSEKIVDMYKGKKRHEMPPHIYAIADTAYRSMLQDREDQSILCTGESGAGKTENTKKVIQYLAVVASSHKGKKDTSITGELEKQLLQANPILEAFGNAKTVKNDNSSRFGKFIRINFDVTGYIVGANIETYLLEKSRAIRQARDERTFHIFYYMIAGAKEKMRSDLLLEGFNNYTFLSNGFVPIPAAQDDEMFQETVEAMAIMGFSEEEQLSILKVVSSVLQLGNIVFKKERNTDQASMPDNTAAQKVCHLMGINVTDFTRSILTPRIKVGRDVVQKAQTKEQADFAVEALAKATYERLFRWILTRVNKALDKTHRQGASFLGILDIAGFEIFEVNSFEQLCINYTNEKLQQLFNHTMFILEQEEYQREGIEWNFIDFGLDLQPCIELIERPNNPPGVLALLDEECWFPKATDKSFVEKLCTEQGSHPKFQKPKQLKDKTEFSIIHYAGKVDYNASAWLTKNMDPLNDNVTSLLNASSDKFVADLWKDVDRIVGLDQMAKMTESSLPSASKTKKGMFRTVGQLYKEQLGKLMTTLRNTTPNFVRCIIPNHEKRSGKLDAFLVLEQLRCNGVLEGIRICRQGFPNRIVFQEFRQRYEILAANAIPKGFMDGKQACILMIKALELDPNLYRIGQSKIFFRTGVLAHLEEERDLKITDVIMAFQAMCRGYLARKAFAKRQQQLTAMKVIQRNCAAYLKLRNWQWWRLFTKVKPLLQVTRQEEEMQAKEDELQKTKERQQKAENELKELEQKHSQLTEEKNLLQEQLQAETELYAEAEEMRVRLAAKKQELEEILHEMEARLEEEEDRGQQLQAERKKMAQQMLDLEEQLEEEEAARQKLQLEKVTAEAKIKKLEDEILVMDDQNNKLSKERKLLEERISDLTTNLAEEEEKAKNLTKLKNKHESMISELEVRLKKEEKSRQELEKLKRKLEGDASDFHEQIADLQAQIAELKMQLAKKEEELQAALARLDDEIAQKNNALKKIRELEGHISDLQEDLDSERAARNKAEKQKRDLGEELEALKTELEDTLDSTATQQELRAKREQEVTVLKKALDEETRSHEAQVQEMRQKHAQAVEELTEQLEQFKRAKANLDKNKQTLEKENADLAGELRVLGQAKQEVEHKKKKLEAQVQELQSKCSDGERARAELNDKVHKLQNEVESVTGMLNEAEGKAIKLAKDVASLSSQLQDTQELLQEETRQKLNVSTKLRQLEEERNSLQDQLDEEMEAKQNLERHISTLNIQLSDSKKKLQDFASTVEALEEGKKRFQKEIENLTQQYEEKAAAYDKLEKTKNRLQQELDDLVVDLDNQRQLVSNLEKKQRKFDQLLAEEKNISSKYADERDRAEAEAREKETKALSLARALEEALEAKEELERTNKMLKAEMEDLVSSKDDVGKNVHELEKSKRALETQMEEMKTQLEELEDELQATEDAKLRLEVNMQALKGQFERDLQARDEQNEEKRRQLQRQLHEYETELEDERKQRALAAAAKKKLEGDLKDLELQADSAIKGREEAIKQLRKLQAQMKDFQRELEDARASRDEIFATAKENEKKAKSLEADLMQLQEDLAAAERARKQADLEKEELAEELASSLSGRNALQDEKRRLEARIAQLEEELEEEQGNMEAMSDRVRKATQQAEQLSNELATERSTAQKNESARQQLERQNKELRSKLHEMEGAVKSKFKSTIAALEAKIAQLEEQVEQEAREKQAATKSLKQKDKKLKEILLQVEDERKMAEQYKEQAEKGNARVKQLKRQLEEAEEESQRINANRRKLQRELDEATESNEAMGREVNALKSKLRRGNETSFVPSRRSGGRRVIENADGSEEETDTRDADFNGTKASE
Sequence of UniProt O95747 (O95747 whole entry, looked up): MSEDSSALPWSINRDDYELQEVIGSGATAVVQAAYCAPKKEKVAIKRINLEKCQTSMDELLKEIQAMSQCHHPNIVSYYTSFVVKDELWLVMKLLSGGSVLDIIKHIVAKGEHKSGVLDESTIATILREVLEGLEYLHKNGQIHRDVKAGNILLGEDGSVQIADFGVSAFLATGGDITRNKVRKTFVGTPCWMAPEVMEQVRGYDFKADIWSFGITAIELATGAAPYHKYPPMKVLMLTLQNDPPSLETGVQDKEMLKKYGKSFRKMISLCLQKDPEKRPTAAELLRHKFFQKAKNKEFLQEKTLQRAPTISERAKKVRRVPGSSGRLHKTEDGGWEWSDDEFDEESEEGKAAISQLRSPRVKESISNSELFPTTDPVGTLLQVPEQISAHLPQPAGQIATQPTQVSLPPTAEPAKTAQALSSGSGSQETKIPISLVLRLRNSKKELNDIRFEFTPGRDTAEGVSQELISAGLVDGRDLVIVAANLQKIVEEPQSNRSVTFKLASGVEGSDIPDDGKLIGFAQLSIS
Sequence of UniProt P04181 (P04181 whole entry, looked up): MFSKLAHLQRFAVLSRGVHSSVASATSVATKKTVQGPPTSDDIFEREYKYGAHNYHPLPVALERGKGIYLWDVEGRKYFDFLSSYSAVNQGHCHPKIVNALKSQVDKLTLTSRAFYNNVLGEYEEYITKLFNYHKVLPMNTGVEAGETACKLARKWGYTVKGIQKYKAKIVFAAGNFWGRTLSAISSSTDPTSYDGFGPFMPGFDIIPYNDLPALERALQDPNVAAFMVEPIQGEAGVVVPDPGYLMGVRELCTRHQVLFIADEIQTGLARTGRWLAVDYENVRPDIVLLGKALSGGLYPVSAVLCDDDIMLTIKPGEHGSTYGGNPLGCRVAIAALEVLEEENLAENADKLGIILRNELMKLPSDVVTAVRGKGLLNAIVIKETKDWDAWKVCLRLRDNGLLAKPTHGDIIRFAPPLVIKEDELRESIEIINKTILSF
Sequence of UniProt P15559 (P15559 whole entry, looked up): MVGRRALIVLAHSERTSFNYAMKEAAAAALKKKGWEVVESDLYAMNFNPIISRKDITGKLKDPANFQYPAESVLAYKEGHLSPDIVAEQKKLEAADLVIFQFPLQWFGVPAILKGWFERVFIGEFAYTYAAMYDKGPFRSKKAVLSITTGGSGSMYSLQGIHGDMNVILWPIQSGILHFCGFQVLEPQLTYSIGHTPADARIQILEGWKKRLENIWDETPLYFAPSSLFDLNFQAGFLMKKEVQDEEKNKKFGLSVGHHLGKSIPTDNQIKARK
Sequence of UniProt Q00013 (Q00013 whole entry, looked up): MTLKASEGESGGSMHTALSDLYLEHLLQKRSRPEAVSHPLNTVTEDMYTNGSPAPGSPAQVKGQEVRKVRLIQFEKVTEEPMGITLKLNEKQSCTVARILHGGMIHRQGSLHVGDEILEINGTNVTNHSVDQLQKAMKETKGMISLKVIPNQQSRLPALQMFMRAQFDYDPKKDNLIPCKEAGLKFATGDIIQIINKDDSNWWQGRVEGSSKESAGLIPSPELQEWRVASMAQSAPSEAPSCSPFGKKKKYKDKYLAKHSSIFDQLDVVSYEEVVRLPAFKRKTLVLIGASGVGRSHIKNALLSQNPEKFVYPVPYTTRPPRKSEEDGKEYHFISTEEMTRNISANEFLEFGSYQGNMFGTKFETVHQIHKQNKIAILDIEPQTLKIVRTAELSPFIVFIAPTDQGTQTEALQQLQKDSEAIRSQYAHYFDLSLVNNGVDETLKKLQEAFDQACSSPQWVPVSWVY
Sequence of UniProt O00483 (O00483 whole entry, looked up): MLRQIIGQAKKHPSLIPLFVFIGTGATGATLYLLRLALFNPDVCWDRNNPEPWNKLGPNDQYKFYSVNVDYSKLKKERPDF

| Target | log2 fold change [1] | log2 fold change (volasertib) | log2 fold change [2] | log2 fold change (epoxomicin) | log2 fold change [3] | log2 fold change [4] | log2 fold change [5] | log2 fold change (rosiglitazone) | log2 fold change [6] | log2 fold change [7] | log2 fold change (saracatinib) | log2 fold change (sotrastaurin) | log2 fold change (alvocidib) | log2 fold change (Tubastatin A) | log2 fold change [8] | log2 fold change (defactinib) | log2 fold change (rucaparib) | log2 fold change [9] | log2 fold change (encorafenib) | log2 fold change [10] |
| --- | --- | --- | --- | --- | --- | --- | --- | --- | --- | --- | --- | --- | --- | --- | --- | --- | --- | --- | --- | --- |
| OXSR1 (UniProt O95747) | -0.122 | -0.274 (active) | 0.049 | 0.03 | -0.018 | -0.077 | 0.043 | 0.053 | 0.008 | -0.24 (active) | -0.048 | 0.004 | -0.094 | 0.038 | -0.061 | -0.093 | 0.001 | 0.033 | 0.042 | -0.051 |
| NASP (UniProt P49321) | -0.118 | -0.277 (active) | 0.049 | 0.046 | 0.035 | -0.03 | 0.004 | 0.029 | -0.061 | -0.051 | 0 | -0.045 | -0.08 | 0.012 | 0.073 | -0.085 | -0.11 | -0.041 | 0.001 | -0.004 |
| MMS19 isoform 8 (UniProt Q96T76) | -0.102 | -0.43 (active) | 0.075 | 0.013 | -0.009 | -0.052 | 0.11 | 0.076 | 0.051 | -0.085 | -0.013 | -0.156 | -0.115 | -0.071 | 0.003 | -0.127 | 0.052 | -0.003 | 0.099 | -0.008 |
| MRPS9 (UniProt P82933) | 0.094 | 0.109 | 0.076 | -0.009 | -0.082 | 0.027 | -0.004 | 0.012 | 0.071 | 0.001 | -0.064 | -0.072 | 0.043 | 0.04 | 0.013 | 0.056 | 0.087 | 0.136 | 0.05 | -0.081 |
| MPP1 (UniProt Q00013) | -0.039 | -0.112 | 0.063 | 0.058 | -0.025 | -0.051 | 0.011 | 0.051 | 0.043 | -0.256 (active) | -0.023 | -0.085 | -0.022 | 0.051 | 0.073 | -0.082 | 0.104 | 0.059 | 0.067 | -0.047 |
| NGLY1 (UniProt Q96IV0) | -0.07 | -0.367 (active) | 0.04 | -0.071 | -0.045 | -0.03 | 0.055 | 0.01 | 0.044 | -0.116 | -0.04 | -0.135 | -0.002 | -0.04 | 0.01 | -0.026 | 0.161 | 0.05 | 0.159 | -0.064 |
| MRPS33 (UniProt Q9Y291) | 0.016 | 0.025 | 0.057 | -0.012 | 0 | -0.011 | -0.01 | -0.007 | -0.001 | 0.017 | -0.033 | -0.077 | -0.038 | 0.02 | -0.018 | 0.087 | 0.119 | 0.04 | 0.024 | 0.02 |
| OAT (UniProt P04181) | 0.049 | 0.1 | 0.021 | 0.043 | -0.041 | -0.1 | 0.004 | -0.006 | -0.102 | -0.164 | -0.002 | -0.016 | -0.125 | 0.013 | 0.084 | -0.058 | -0.047 | -0.04 | -0.061 | 0.024 |
| NSMCE4A (UniProt Q9NXX6) | 0.069 | 0.053 | 0.103 | -0.02 | 0.112 | -0.251 | -0.13 | 0.057 | -0.33 | -0.009 | 0.109 | 0.015 | -0.003 | 0.05 | -0.112 | -0.086 | 0 | -0.114 | -0.064 | -0.002 |
| OTUD4 (UniProt Q01804) | 0.078 | -0.067 | 0.009 | -0.085 | -0.016 | 0.098 | 0.011 | -0.013 | 0.041 | 0.075 | -0.031 | -0.017 | 0.036 | -0.018 | -0.014 | 0.054 | 0.136 | 0.019 | 0.036 | 0.001 |
| NQO1 (UniProt P15559) | 0.011 | 0.057 | 0.276 (active) | 0.083 | 0.159 | -0.064 | -0.005 | 0.013 | 0.356 (active) | 0.046 | -0.076 | -0.002 | -0.108 | 0.027 | 0.161 | -0.038 | -0.077 | -0.008 | 0.005 | -0.022 |
| NUP107 (UniProt P57740) | 0.038 | -0.182 | 0.106 | -0.053 | -0.069 | 0.169 | -0.048 | 0.057 | 0.053 | 0.628 (active) | -0.017 | -0.103 | -0.056 | 0.067 | 0.023 | -0.081 | 0.041 | 0.02 | 0.111 | 0 |
| NDUFA4 (UniProt O00483) | 0.033 | 0.042 | -0.019 | 0.369 (active) | 0.09 | 0.019 | -0.039 | -0.026 | 0.018 | 0.101 | 0.021 | 0.021 | 0.022 | -0.029 | 0.009 | -0.03 | -0.106 | -0.129 | -0.04 | 0.001 |
| MYH11 isoform 2 (UniProt P35749) | -0.021 | -0.045 | 0.042 | 0.061 | -0.005 | 0.046 | 0.019 | 0.015 | -0.077 | -0.018 | 0.069 | -0.024 | -0.024 | -0.025 | 0.03 | -0.039 | -0.034 | 0.009 | 0.001 | -0.022 |
| NDUFAF6 (UniProt Q330K2) | -0.27 | -0.027 | -0.028 | 0.055 | -0.089 | -0.059 | -0.078 | 0.134 | -0.014 | -0.721 (active) | -0.071 | -0.112 | -0.025 | -0.101 | 0.038 | -0.04 | -0.108 | -0.146 | 0.081 | 0.084 |
| MNAT1 (UniProt P51948) | 0.029 | -0.027 | -0.029 | -0.057 | -0.006 | 0.015 | 0.032 | -0.027 | -0.011 | 0.015 | -0.017 | 0 | -0.002 | 0.006 | 0.012 | -0.03 | -0.046 | -0.004 | -0.006 | -0.009 |
